High-throughput results as filed in PubChem BioAssay.
HepG2 tox – kills HepG2 cells in TGF-b inhibitor counter-screen | hit rate 0.76% among 410,000 | HepG2 CAGA-GFP viability, ATP luminescence, 18 h | Potency, µM (top dose mostly 46.1 µM), for the others: top-dose activity change, negative = cytotoxicity, most hits filed as cytotoxic; further: potency means the concentration at half of the fitted maximal effect
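CellTiter-Glo luminescence gave cytotoxicity after 18 hours at 37 degrees C. The cells were HepG2 CAGA-GFP in 1% FBS DMEM, stimulated with 500 pg/mL TGF-beta after compound addition. %Activity was normalised to no-cell wells (complete cell-killing) and DMSO (no toxicity), and curves were fitted and classified.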
D3 ag – activates the human D3 dopamine receptor | D3R DiscoveRx beta-arrestin cells, luminescence, 90 min | max activation, % | hit rate 0.58% among 410,000; in the data active means max activation above about 30%; further: 0% is about no effect
Target sequence (P35462 whole entry, looked up): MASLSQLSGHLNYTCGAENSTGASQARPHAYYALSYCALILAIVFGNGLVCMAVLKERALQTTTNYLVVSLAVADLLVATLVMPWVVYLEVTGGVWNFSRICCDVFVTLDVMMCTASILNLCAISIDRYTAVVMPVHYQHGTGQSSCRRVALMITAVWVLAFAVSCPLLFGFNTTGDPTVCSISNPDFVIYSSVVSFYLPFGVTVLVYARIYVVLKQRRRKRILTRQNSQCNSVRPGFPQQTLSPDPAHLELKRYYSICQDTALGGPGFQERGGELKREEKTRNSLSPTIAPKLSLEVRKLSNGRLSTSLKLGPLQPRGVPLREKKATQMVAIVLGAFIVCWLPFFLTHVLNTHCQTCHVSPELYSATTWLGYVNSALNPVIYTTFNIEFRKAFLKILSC
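Agonist mode: compounds and dopamine controls were applied to plated cells for 90 min at 37 degrees C after an overnight attachment at 1500 cells/well. Luminescent read-out followed 30 - 60 minutes at room temperature with DiscoveRx detection reagent.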
DRD3 antagonist – blocks the human D3 dopamine receptor. P35462. D3R cells, DiscoveRx beta-arrestin luminescence, antagonist mode; stronger effect = lower value. max response, negative = inhibition, %. hit rate 2.5% among 360,000. AID 652054; in the data active means max response below about -50%; inconclusive means no clear call, values can overlap the other calls; further: on the % scale 0 is the no-effect control and ±100 the full control effect
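Cells plated overnight at 1500 cells/well, then exposed to library compounds with dopamine controls for 90 minutes at 37 degrees C. DiscoveRx reagent added for 30–60 minutes at room temperature; luminescence read, quantitative HTS format.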
ATXN2 expr inh – ATXN2 expression inhibition; hit rate 0.72% among 360,000; AID 1745845; HEK-293 ATXN2-luciferase reporter, luminescence, 24 h; Potency, µM (doses to about 57 µM), inactives show top-dose activity change, negative = inhibition, most hits filed as inhibitors; further: potency means the concentration at half of the fitted maximal effect; on the % scale 0 is the no-effect control and ±100 the full control effect; nearly all actives have a fitted effect of over 55% in size
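qHTS (up to 57 uM final) was run with 24 h compound exposure of reporter cells at 37 °C. Each well was multiplexed: SteadyGlo luminescence measured ATXN2-luciferase expression after a fluorogenic Gly-Phe-AFC viability readout (25 uM final).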
ATXN viability – cell viability loss in ATXN counter-screen. AID 651635. Potency, µM (doses to about 56.7 µM), actives largely listed as cytotoxic. hit rate 0.49% among 400,000. S2 cells (HEK-293 line with an ATXN2-luciferase reporter) viability, CellTiter-Fluor protease fluorescence, 24 h; further: potency means the concentration at half of the fitted maximal effect; nearly all actives have a fitted effect of over 40% in size
TGFb inhibitor – TGF-b pathway inhibition | HepG2 CAGA-GFP TGF-b/SMAD3 reporter, GFP fluorescence, 18 h; TGF-beta stimulated, 500 pg/mL final | Potency, µM (series often up to 46.1 µM), for inactives: top-dose activity, negative = inhibition, usual class: inhibitors | hit rate 1.2% among 410,000; further: potency means the concentration at half of the fitted maximal effect; on the % scale 0 is the no-effect control and ±100 the full control effect; nearly all actives have a fitted effect of over 65% in size
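Using HEPG2 CAGA-GFP reporter cells at 1000 cells/well, we pinned test compounds, stimulated with recombinant TGF-beta (500 pg/mL final) and measured total well GFP after 18 h.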
* = called active by the depositor; i = inactive; ? = inconclusive; . = no result given. Shown are actives, neighbours in structure and some others; about 4.7% of the full set was active somewhere. Unless noted, the call rests on the fitted dose curve; in most records, active means well fitted curve in the direction sought with a large enough effect; inconclusive means small, poorly fitted or top-dose-only effect, or another doubt; inactive means no such curve, though single readings can be large; an effect the other way counts as inactive or inconclusive.

SMILES	HepG2 tox	D3 ag	DRD3 antagonist	ATXN2 expr inh	ATXN viability	TGFb inhibitor
COc1ccc2nc(C)cc(N/N=C/c3ccc(F)cc3)c2c1	5.01µM*	4.3	3.0	?	?	3.98µM*
COc1ccc(CNCCS(=O)(=O)NC2CCCC2)cc1	-0.1%	-41.1	-25.3	4.6%	i	0.2%
COc1ccccc1NC(=O)c1c(Nc2ccccc2F)sc(C(=O)Nc2cccc(Cl)c2)c1N	-36.2%	1.8	-10.6	?	?	15.8µM*
O=C(Nc1ncccc1O)c1ccc2c(c1)OCCO2	-8.8%	2.7	6.3	6.3%	i	-0.1%
CC(=O)c1sc2nc(-c3ccc(C)cc3)c3c(c2c1N)CCCC3	-27.4%	52.4*	67.9	-12.5%	.	0.0%
OC(CCCN1CCC(O)(c2ccc(Cl)cc2)CC1)c1ccc(F)cc1 (stereo unspecified)	-41.7%	-95.4	-113.9*	-20.3%	i	4.1%
COc1ccc(NC(=O)CN(c2ccc(C)cc2)S(=O)(=O)c2cccc3nonc23)cc1OC	-24.5%	1.7	.	9.2%	?	-0.4%
Cc1cc(N/N=C/c2ccc(F)cc2)nc(NCc2ccccc2)n1	-52.6%	-12.7	8.5	37.0%	i	-5.1%
Cc1onc(-c2c(F)cccc2Cl)c1C(=O)c1ccccc1	31.1%	3.1	-3.8	-32.5%	i	19.6%
O=C(NCc1cccc(Cl)c1)c1cc2ccc3cccnc3c2[nH]1	-15.8%	-11.5	.	.	.	-7.3%
Cc1ccc(N2CCN(c3nc4c(S(=O)(=O)c5ccc(C)c(C)c5)nnn4c4ccccc34)CC2)c(C)c1	-18.6%	-8.9	.	.	.	0.0%
CCCCN1C(=O)C(CC(=O)NC2CCCCC2)CC(C(=O)N2CCOCC2)=C1C (stereo unspecified)	7.9%	8.3	-53.5*	0.6%	?	-2.4%
CCOCCCNC(=O)C(c1ccc(OC)cc1)N(Cc1cccs1)C(=O)c1ccc(NC(C)=O)cc1 (stereo unspecified)	5.7%	5.5	.	-0.8%	?	8.1%
COc1ccc(S(=O)(=O)N(C(C)=O)c2ccc3oc(=O)sc3c2)cc1	-25.5%	2.5	-58.6*	-3.9%	i	3.0%
Cc1cc(-c2cc(C(=O)NCc3ccccc3)on2)nc(S(C)(=O)=O)n1	-13.5%	-30.7	-64.8*	?	?	?
Cc1cc(C(C)(C)C)oc1C(=O)N(CC(=O)NC1CCCC1)c1ccc(F)cc1	-30.3%	-12.6	-22.6	-20.6%	i	?
CCOCCCNCc1ccc(OC)cc1	-0.5%	-1.6	-16.4	2.7%	i	3.4%
C=CCc1ccc(OCCOCCN(C)C)c(OC)c1	-32.5%	-3.9	-70.9*	8.6%	i	?
C#CCOCCOCCOCCNc1nc(N2CCN(C(=O)CCCCCCCCCCNC(=O)[C@H]([C@@H](C)CC)n3cc(CCCCN=C(N)N)nn3)CC2)nc(N2CCN(C(=O)CCCCCCCCCCNC(=O)[C@H](CCCCN)n3cc(C)nn3)CC2)n1	11.2µM*	-19.5	?	25.1µM*	20µM*	15.8µM*
Cc1nn(CCC(=O)N2CCN(c3ccccc3F)CC2)c(C)c1S(=O)(=O)N1CCCC1	-4.4%	-12.4	.	.	.	-3.7%
Cn1c(SCC(=O)NCc2ccco2)nnc1-c1cccc(NC(=O)c2ccccc2)c1	-24.5%	.	.	.	.	-7.7%
Cc1ccc(-c2c(C(=O)Nc3ccccc3F)oc(=O)c3ccccc23)cc1	-3.1%	0.9	.	1.7%	i	-7.5%
CC(C)(C)OC(=O)N1CCC(c2c(C(=O)N3CCC(c4ccccc4)C3)cnn2-c2ccc(Cl)cc2)CC1 (stereo unspecified)	-2.8%	-3.3	.	.	.	-0.3%
CC(C)C[C@H](NC(=O)c1nc[nH]c1C(=O)NCC(=O)OC(C)(C)C)C(=O)OCc1ccccc1	-49.5%	12.0	32.9	-14.2%	i	11.2µM*
O=[N+]([O-])c1ccccc1/C=N/N1CCN(Cc2ccccc2)CC1	-34.3%	-16.8	-67.2*	62.2%	i	-27.8%
c1ccc(CC2CCN(Cc3ccccn3)CC2)cc1	-2.8%	-17.1	-4.1	-19.2%	i	?
O=C(NC(NC(=S)Nc1cccc(Cl)c1)C(Cl)(Cl)Cl)OCc1ccccc1 (stereo unspecified)	11.2µM*	-26.4	?	?	?	6.31µM*
